Inhibition data for seven molecules are collected here from ChEMBL document CHEMBL1961873, “Compounds: GSK PKIS; Assays: Nanosyn kinase panel” (2012).

By inhibition is commonly meant the change of the read-out against control, counted positive when it falls.

Test [1] addresses Tyrosine-protein kinase Fer (Homo sapiens) (UniProt P16591). To be noted: at 1 µM.
Test [2] deals with Tyrosine-protein kinase Fes/Fps (Homo sapiens) (UniProt P07332). As to conditions: at 0.1 µM.
For test [3] the target is unchanged. To be noted: at 1 µM.
Test [4] concerns the target Fibroblast growth factor receptor 1 (Homo sapiens) (UniProt P11362). As to conditions: at 0.1 µM.
For test [5] the target is unchanged. As to conditions: at 1 µM.
Test [6] has as its target Fibroblast growth factor receptor 2 (Homo sapiens) (UniProt P21802). As to conditions: at 0.1 µM.
For test [7] the target is unchanged. To be noted: at 1 µM.
The target in test [8] is Fibroblast growth factor receptor 3 (Homo sapiens) (UniProt P22607). As to conditions: at 0.1 µM.
Test [9] shares this target. As to conditions: at 1 µM.
For test [10], the target named is Fibroblast growth factor receptor 4 (Homo sapiens) (UniProt P22455). As to conditions: at 0.1 µM.
Chain of Fibroblast growth factor receptor 4 (Homo sapiens) (P22455 22-802 limits assumed): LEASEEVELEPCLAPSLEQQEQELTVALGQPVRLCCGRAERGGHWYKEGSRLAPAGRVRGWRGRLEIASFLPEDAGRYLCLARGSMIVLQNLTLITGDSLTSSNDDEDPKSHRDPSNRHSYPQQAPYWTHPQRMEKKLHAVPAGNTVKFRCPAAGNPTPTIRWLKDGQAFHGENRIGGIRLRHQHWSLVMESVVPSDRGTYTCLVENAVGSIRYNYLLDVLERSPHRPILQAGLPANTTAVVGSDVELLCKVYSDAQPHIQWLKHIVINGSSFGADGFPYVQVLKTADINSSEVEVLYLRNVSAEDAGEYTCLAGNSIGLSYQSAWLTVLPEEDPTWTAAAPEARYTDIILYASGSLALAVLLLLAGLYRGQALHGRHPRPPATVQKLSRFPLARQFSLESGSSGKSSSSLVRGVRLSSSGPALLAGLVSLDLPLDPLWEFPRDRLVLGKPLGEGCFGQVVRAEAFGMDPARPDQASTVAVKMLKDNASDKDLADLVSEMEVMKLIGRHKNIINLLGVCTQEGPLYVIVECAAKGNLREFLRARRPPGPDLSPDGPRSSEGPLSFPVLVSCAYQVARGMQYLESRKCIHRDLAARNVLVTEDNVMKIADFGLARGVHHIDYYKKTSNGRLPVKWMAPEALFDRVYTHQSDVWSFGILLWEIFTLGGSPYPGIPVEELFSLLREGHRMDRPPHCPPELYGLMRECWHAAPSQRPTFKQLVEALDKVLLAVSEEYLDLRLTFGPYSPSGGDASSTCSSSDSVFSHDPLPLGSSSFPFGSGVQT
Test [11] has the same target. As to conditions: at 1 µM.
The target of test [12] is Tyrosine-protein kinase Fgr (Homo sapiens) (UniProt P09769). To be noted: at 0.1 µM.
For test [13] the target is unchanged. As to conditions: at 1 µM.
Test [14] addresses Vascular endothelial growth factor receptor 1 (Homo sapiens) (UniProt P17948). As to conditions: at 0.1 µM.
Test [15] has the same target. As to conditions: at 1 µM.
Test [16] addresses Receptor-type tyrosine-protein kinase FLT3 (Homo sapiens) (UniProt P36888). As to conditions: at 0.1 µM.
For test [17] the target is unchanged. To be noted: at 1 µM.
The subject of test [18] is T1, Receptor-type tyrosine-protein kinase FLT3 (Homo sapiens), P36888 [D835Y].
T1 sequence (whole entry): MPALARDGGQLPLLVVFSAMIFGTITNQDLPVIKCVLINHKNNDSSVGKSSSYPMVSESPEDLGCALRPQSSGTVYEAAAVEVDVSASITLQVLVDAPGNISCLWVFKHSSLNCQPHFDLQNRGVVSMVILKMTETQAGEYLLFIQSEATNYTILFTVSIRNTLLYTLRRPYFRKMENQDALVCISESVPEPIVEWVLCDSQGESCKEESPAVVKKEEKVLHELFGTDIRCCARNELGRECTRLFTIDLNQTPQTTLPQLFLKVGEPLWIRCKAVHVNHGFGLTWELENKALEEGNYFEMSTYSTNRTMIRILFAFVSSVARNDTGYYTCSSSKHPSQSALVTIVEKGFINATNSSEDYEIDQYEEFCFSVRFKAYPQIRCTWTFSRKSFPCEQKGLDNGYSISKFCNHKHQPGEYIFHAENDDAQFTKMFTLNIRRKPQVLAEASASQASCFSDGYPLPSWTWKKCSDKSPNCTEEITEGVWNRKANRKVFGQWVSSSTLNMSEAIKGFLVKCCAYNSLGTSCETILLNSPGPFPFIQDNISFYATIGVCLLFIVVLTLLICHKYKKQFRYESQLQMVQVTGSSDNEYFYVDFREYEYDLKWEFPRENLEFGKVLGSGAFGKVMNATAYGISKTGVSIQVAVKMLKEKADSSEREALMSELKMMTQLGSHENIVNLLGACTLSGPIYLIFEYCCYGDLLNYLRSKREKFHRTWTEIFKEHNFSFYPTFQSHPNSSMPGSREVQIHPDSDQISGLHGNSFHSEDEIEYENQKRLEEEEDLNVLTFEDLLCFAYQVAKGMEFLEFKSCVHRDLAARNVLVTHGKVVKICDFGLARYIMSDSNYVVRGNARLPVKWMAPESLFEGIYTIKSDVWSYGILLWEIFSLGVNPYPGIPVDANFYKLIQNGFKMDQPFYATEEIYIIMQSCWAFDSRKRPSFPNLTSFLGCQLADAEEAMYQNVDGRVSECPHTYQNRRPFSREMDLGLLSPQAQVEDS
To be noted: at 0.1 µM.

Test [19] concerns the target Non-receptor tyrosine-protein kinase TYK2 (Homo sapiens) (UniProt P29597). To be noted: at 1 µM.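 Note: values are mean percent inhibition of TYK2 kinase.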
Test [20] has as its target T2, Tyrosine-protein kinase receptor TYRO3 (Homo sapiens) (UniProt Q06418).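 Note: reported percentages are averaged inhibition values of TYRO3 kinase activity.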
T2 sequence (whole entry): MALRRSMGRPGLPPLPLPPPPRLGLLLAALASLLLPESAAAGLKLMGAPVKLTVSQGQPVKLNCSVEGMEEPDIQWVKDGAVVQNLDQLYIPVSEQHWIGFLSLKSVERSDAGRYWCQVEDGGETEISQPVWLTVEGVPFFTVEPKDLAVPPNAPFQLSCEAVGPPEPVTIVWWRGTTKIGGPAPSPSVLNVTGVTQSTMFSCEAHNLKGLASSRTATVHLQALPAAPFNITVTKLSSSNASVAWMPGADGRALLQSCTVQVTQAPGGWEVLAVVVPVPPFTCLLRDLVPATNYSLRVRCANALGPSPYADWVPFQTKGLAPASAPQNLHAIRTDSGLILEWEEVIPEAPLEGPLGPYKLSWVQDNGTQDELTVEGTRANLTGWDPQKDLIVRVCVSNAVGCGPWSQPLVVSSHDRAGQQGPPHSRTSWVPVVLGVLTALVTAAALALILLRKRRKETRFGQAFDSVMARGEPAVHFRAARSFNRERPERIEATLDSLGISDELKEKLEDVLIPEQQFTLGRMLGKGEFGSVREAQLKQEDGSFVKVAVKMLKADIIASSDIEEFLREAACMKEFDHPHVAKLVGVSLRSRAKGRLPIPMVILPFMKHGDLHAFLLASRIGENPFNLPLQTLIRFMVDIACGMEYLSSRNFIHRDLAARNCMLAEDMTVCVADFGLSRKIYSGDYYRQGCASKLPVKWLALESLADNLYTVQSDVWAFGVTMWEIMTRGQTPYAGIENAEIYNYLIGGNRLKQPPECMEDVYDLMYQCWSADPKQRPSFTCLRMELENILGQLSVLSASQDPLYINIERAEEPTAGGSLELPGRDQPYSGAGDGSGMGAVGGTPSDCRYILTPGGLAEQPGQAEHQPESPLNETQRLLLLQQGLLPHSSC
As to conditions: at 0.1 µM.

Chain of Non-receptor tyrosine-protein kinase TYK2 (Homo sapiens) (P29597 whole entry): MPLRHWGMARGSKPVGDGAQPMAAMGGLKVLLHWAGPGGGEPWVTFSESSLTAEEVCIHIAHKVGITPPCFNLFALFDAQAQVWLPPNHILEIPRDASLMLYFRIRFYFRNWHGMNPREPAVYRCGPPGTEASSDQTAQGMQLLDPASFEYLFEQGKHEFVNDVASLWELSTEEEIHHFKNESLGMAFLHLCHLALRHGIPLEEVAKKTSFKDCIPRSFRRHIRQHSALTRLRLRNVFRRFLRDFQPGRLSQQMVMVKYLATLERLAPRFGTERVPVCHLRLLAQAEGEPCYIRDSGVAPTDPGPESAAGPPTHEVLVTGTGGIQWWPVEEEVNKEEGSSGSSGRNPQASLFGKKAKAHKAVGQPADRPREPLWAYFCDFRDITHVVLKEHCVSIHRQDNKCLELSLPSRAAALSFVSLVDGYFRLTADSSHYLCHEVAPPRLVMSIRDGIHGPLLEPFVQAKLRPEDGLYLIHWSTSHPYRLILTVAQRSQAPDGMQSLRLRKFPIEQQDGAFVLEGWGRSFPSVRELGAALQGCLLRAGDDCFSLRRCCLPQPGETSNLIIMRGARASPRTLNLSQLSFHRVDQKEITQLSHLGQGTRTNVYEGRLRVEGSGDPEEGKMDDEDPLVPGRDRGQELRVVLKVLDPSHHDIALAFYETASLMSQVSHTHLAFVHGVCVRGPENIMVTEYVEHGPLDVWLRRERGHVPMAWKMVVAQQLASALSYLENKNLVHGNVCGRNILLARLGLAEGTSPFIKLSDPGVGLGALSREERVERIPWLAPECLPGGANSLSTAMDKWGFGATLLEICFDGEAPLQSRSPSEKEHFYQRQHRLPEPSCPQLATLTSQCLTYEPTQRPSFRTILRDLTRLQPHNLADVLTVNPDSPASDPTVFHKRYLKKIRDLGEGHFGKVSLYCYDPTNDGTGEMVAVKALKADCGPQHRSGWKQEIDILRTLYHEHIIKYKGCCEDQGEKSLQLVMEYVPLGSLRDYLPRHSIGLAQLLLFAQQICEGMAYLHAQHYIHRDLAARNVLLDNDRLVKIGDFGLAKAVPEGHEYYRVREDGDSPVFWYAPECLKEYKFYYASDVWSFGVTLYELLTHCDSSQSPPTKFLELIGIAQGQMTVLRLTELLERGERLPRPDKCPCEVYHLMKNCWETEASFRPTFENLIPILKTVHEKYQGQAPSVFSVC
Chain of Vascular endothelial growth factor receptor 1 (Homo sapiens) (P17948 whole entry): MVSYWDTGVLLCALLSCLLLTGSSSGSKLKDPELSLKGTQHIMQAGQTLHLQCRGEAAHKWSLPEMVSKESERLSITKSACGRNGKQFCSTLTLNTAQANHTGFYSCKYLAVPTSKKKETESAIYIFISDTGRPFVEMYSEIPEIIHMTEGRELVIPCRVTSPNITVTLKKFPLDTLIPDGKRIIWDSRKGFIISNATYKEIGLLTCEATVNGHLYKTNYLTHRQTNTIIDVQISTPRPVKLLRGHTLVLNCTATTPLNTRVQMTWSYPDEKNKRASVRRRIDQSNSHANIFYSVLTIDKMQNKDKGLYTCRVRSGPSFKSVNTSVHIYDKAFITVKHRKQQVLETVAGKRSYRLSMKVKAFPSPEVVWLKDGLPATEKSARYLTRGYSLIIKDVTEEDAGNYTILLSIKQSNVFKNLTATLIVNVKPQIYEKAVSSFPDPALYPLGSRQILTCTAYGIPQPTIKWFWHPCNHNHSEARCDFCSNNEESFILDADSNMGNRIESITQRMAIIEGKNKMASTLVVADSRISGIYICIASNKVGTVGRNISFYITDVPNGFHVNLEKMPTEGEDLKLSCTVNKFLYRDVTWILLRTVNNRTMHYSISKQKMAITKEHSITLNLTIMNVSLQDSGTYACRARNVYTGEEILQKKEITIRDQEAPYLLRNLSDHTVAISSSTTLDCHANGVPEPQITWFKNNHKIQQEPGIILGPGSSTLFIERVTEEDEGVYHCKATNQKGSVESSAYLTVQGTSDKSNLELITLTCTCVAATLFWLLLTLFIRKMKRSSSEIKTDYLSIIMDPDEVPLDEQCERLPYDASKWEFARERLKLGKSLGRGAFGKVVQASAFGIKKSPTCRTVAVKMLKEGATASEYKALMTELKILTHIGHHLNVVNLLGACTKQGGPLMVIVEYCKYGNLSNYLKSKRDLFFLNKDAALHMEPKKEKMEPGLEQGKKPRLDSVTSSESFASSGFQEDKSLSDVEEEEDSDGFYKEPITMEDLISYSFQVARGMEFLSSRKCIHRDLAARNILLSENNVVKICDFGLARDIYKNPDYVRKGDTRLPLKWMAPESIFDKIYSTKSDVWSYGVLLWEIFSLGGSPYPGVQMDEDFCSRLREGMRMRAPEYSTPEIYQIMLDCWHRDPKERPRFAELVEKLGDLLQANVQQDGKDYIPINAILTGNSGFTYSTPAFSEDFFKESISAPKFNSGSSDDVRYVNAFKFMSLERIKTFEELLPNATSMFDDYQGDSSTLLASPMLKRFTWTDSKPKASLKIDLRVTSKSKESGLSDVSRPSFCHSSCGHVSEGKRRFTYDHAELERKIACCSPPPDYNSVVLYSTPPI
Chain of Fibroblast growth factor receptor 2 (Homo sapiens) (P21802 22-821 limits assumed): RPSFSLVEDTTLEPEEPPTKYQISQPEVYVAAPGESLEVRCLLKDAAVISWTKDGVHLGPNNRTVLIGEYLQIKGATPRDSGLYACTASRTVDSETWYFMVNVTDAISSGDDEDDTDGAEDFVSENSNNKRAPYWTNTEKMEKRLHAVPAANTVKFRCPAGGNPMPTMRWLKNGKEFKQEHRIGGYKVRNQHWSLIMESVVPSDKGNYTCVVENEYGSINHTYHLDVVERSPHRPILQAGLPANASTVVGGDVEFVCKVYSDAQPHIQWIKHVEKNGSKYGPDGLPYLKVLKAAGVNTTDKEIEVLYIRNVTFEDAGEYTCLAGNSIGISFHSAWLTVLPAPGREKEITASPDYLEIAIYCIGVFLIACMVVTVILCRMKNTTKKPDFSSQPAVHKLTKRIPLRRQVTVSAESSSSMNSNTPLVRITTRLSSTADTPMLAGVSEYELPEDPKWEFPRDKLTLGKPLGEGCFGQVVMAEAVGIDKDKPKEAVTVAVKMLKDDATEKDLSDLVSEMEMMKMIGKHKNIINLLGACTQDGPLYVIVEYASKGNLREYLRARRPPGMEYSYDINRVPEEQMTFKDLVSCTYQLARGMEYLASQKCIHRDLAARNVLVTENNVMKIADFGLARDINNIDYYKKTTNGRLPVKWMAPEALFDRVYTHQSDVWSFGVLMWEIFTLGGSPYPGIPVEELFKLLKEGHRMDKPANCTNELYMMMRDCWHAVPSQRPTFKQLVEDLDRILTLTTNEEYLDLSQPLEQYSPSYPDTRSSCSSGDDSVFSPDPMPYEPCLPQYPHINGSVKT
Chain of Fibroblast growth factor receptor 1 (Homo sapiens) (P11362 22-822 limits assumed): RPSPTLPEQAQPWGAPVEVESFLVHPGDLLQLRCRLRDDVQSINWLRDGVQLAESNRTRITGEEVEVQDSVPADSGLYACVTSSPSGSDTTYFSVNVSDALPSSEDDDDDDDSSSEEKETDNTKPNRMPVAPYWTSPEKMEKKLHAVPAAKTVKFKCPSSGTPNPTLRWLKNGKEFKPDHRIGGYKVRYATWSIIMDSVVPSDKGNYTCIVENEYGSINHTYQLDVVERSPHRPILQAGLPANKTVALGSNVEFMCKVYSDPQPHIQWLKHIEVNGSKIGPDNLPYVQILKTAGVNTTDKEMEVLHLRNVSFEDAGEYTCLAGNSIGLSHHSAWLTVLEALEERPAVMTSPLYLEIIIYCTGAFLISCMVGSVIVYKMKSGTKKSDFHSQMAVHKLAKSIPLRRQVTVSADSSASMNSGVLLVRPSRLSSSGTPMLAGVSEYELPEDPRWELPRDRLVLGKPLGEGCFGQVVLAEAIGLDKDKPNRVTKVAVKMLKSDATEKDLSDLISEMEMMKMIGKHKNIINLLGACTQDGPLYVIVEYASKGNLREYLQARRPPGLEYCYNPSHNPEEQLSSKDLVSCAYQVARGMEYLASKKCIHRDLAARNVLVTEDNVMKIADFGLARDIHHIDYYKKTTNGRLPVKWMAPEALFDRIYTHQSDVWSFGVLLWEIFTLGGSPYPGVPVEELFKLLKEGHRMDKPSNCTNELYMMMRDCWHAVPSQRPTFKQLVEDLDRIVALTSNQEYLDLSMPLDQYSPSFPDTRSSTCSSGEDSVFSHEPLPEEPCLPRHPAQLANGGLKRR

For `Cc1nnc(-c2ccc(C)c(-c3ccc(C(=O)Nc4cccc(C#N)c4)cc3)c2)o1`, the inhibition in [1] was 1.72%; in test [2] it was 0.91%; in [3], 2.11%; in [4], -1.37%; in test [5], 1.5%; in test [6], 1.7%. The inhibition in test [7] came to 4.97%; in test [8], 2.6%; in [9] it was 3.98%; in [10], 2.08%; in test [11] it was 0.88%; in test [12], 4.67%. Also, the inhibition is 5.11% in [13]; -0.39% in test [14]; 1.58% in test [15]; -0.61% in test [16]; 1.58% in [17]; 0.86% in test [18]. The figures for the inhibition in test [19] and in test [20] were -1.12% and 1.94%, respectively.
In the case of `CS(=O)(=O)CCNCc1ccc(-c2ccc3ncnc(Nc4ccc(OCc5ccccc5)c(Cl)c4)c3c2)o1`, the inhibition was found to be 10.4% in [1]; 0.53% in [2]; 0.08% in test [3]; 0.78% in [4]; 3.71% in [5]; 0.57% in test [6]. For the same molecule, the inhibition was 5.46% in [7]; 2.05% in test [8]; 4.98% in [9]; -0.26% in [10]; 0.28% in test [11]; 2.49% in test [12]. The inhibition was 11.5% in test [13]; -0.51% in test [14]; 0.52% in [15]; 1.48% in test [16]; 2.75% in [17]; -3.65% in test [18]. Besides, the inhibition stood at 1.7% in test [19] and 0.02% in test [20].
Turning to `O=C(Nc1n[nH]c2nc(-c3ccco3)c(Br)cc12)C1CC1`, the inhibition in [1] was determined as 0.63%; in test [2], 2.91%; in test [3] it was 3.27%; in [4], 1.76%; in [5], 5.28%; in [6], 2.01%. Moreover, the inhibition is 7.9% in test [7]; 6.29% in [8]; 7.26% in test [9]; -0.77% in test [10]; 2.76% in test [11]; 2.88% in [12]. Also, the inhibition was 11.3% in [13]; 2.26% in test [14]; 4.22% in test [15]; 1.23% in test [16]; 2.62% in test [17]; -1.82% in test [18]. The inhibition was -1.51% in [19] and 2.22% in [20].
In the case of `Cc1ccc(NC(=O)c2ccnc(N3CCCC3)c2)cc1-c1ccc(C(=O)NCC2CC2)cc1`, the inhibition was 1.67% in test [1]; 5.28% in test [2]; 5.19% in [3]; -1.44% in test [4]; 2.19% in test [5]; 1.81% in test [6]. For the same molecule, the inhibition in [7] is 7.09%; in test [8], 6.97%; in test [9], 4.11%; in [10], -8.29%; in test [11] it was -0.86%; in test [12], 1.54%. Also, the inhibition was 6.32% in [13]; -0.77% in [14]; 0.49% in test [15]; 1.08% in test [16]; 7.31% in test [17]; -8.49% in test [18]. The inhibition is -2.58% in test [19] and 2.24% in [20].
`COc1cc2c(cc1Nc1nc(N3CCc4ccccc43)c3cc[nH]c3n1)N(C(=O)CN(C)C)CC2`: the inhibition was 85.2% in [1]; 39.9% in [2]; 62.3% in test [3]; 2.98% in test [4]; -1.36% in test [5]; 0.56% in test [6]. Moreover, the inhibition is 6.55% in test [7]; 3.52% in test [8]; 0.84% in test [9]; -1.03% in test [10]; 0.78% in test [11]; -0.2% in test [12]. The inhibition in test [13] was 3.44%; in [14] it was 1.49%; in [15] it was 2.02%; in test [16], 0.56%; in test [17], -1.35%; in test [18], -2.55%. Also, the results for the inhibition in test [19] and in test [20] were -2.82% and 1.61%, respectively.
For `Cn1cc(C=C2C(=O)Nc3cccnc32)c2ccccc21`, the inhibition in test [1] worked out at 20.8%; in [2] it was 1.69%; in test [3], 2.19%; in test [4], 6.57%; in test [5], 17.3%; in test [6], 9.78%. For the same molecule, the inhibition came out at 42.2% in test [7]; 11.2% in test [8]; 47.8% in [9]; 2.46% in test [10]; 14.1% in test [11]; 7.5% in test [12]. In addition, the inhibition in test [13] is 44%; in [14] it was 1.42%; in [15], 13.1%; in test [16] it was 20.3%; in [17] it was 66.2%; in test [18], 32.7%. In addition, the inhibition in [19] worked out at 0.73%; in test [20] it was 2.36%.
Regarding `COc1ccccc1Nc1ncc(-c2ccccc2)o1`, the inhibition in test [1] stood at 11.2%; in test [2], 4.25%; in test [3] it was 3.85%; in test [4] it was 8.72%; in test [5], 5.99%; in test [6], 6.35%. The inhibition in test [7] was 13.7%; in [8], 6.19%; in [9], 13.1%; in test [10] it was -2.79%; in test [11], 0.7%; in test [12], 5.21%. In addition, the inhibition in [13] is 12.1%; in [14] it was 4.3%; in test [15], 16.4%; in test [16], 61%; in test [17], 87.2%; in test [18] it was 5.09%. In addition, the inhibition in [19] is -0.92%; in test [20], 1.91%.
